# The panel holds about 83,000 compounds, 20% with a hit somewhere; the sample as a whole holds those more often.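 Note: values are percent growth. 100 is the growth of untreated cells, values between 100 and 0 indicate rising inhibition; between -100 and 0 indicates cell death.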 Unmarked numbers belong to inactive results. Activity calls are given as the source filed them. The calls were made as follows: active = growth percent below 10; inactive = the rest.
# How the values were obtained:
# Assay in all cases: NCI-60 one-dose screen, 48 h (100 = growth as untreated, 0 = no growth, -100 = all killed)
# Details in all cases: 10 µM unless noted
# DU-145 prostate = system: DU-145 prostate
# K-562 leukemia = system: K-562 leukemia
# MALME-3M melanoma = system: MALME-3M melanoma
# MDA-MB-231 breast = system: MDA-MB-231 breast
# RXF 393 renal = system: RXF 393 renal
# SF-268 CNS = system: SF-268 CNS
# SF-295 CNS = system: SF-295 CNS
# UACC-257 melanoma = system: UACC-257 melanoma
# M14 melanoma = system: M14 melanoma
# HCT-15 colon = system: HCT-15 colon
# HT29 colon = system: HT29 colon
# SNB-75 CNS = system: SNB-75 CNS
# SNB-19 CNS = system: SNB-19 CNS
# U251 CNS = system: U251 CNS
# PC-3 prostate = system: PC-3 prostate
# SK-MEL-5 melanoma = system: SK-MEL-5 melanoma
# UACC-62 melanoma = system: UACC-62 melanoma
# SK-MEL-28 melanoma = system: SK-MEL-28 melanoma
# LOX IMVI melanoma = system: LOX IMVI melanoma
SMILES,growth (DU-145 prostate),growth (K-562 leukemia),growth (MALME-3M melanoma),growth (MDA-MB-231 breast),growth (RXF 393 renal),growth (SF-268 CNS),growth (SF-295 CNS),growth (UACC-257 melanoma),growth (M14 melanoma),growth (HCT-15 colon),growth (HT29 colon),growth (SNB-75 CNS),growth (SNB-19 CNS),growth (U251 CNS),growth (PC-3 prostate) [%],growth (SK-MEL-5 melanoma),growth (UACC-62 melanoma),growth (SK-MEL-28 melanoma),growth (LOX IMVI melanoma)
C=C1CC[C@@H]2[C@](C)(COC(C)=O)[C@H](OC(C)=O)CC[C@@]2(C)[C@@H]1CC(Nc1ccc(S(=O)(=O)Nc2ccc(Cl)nn2)cc1)C1=CCOC1=O (some centres not stated),40.2%,6.81% (active),55.3%,23.8%,-13.4% (active),43.3%,92.8%,44%,10.7%,-18.4% (active),-18.3% (active),25.2%,76%,-41.2% (active),38.4,35.8%,-50% (active),6.66% (active),
CCOC(=O)c1ccc2c(c1)nc(/C=C/c1ccc(Cl)cc1)n2-c1cc(C(C)(C)C)[nH]n1,74.1%,19.1%,61.2%,52.5%,21.3%,54.6%,56.2%,67%,83.4%,35.6%,57.7%,0.573% (active),77.6%,50.5%,,62.1%,19.1%,47.3%,39.9%
COc1cc(C2CC(=O)c3c(C)nn(-c4nc5ccccc5[nH]4)c3C2)cc(OC)c1OC (configuration not stated),85%,71.7%,75.1%,29.5%,30.3%,7.82% (active),64.7%,98.7%,102%,87%,74.2%,-24.8% (active),71.8%,30%,72.2,87.1%,,86.5%,
Cn1cc(-c2nc(-c3c[nH]c4ccccc34)cs2)c2cccnc21,31.6%,18%,54.7%,30.6%,27.9%,52.4%,11.5%,61.5%,19.6%,30%,7.8% (active),-6.18% (active),,26.6%,32.5,21.6%,51.4%,,39.4%
Cc1nn(-c2nc3ccccc3[nH]2)c2c1C(c1ccc3c(c1)OCO3)CC(=O)N2 (configuration not stated),30.7%,-14.8% (active),27.7%,40.8%,8.03% (active),19.3%,-36.3% (active),69.1%,42.5%,47.6%,34.7%,39.8%,49%,30.5%,21.6,12.4%,27.3%,82.3%,
C=C1CCC2C3(C)COC(C)(C)OC3CCC2(C)C1C/C=C1/C(=O)OCC1OC(C)=O (configuration not stated),42.4%,9.82% (active),71.9%,86.2%,-53.8% (active),63.4%,116%,20.2%,19.3%,33.8%,18.4%,58%,110%,36.7%,56.4,56.9%,,69.6%,8.63% (active)
COc1ccc2nc3cc(Cl)ccc3c(N3CCN(c4nccc(Nc5ccc(Cl)cc5)n4)CC3)c2c1,75.5%,10.8%,120%,60.3%,53.1%,53.7%,84.1%,88.7%,43.4%,56.5%,69.7%,51.4%,,62.1%,40.3,86.7%,81.6%,,
CC(=O)N1CC(Nc2ccc(OC(F)(F)F)cc2)=CC1=O,27%,8.54% (active),55.7%,55%,39.6%,59.8%,14.7%,46.6%,4.04% (active),30.8%,7.79% (active),9.15% (active),42.3%,28.6%,30.6,21.2%,39.1%,56.5%,
CC[n+]1ccc2c(c1)C(=O)c1nccc3c1c-2nc1ccccc13,-10.9% (active),20%,-85.5% (active),-8.92% (active),-2.9% (active),-16.4% (active),-27.6% (active),-8.02% (active),-16.3% (active),48.5%,10%,-75.2% (active),-70.5% (active),-60% (active),,-28.3% (active),-57.7% (active),,-3.96% (active)

# Source: PubChem BioAssay (NCI)
